CaV13 FRET inh – Disruptors of the CACNA1D IQ motif to Ca2+-dependent inactivation inhibitor domain association, primary screening, Förster resonance energy transfer in intact living … | HEK cells, CFP/YFP FRET ICDI-IQ, plate reader, 10 min; percent FRET-ratio fall versus neutral wells | inhibition, % at 12.3 µM | 340,000 tested, 0.098% active | AID 743397;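 active = mean replicate inhibition of at least 30% and at least 1% of replicates passing that level; inconclusive = only one of the two criteria is met; inactive = neither criterion is met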
rRNA inh HTS – inhibitors of bacterial rRNA selective over humanized ribosomes; E. coli WT GFP vs humanized-ribosome RFP mutants, fluorescence, 24 h; active compounds read low; DMSO median 0, no signal -100; GFP signal change (wild-type ribosome), % (concentration not given with the values); 350,000 tested, 1.6% active;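 active = significant combined selectivity score with lowered wild-type GFP, culture density cut under 30%, mutant RFP and density less affected; inactive = any of these conditions unmet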
DENV2 CPE rescue – DENV2-induced cell death inhibition; 350,000 tested, 1.7% active; CPE inhibition, % at 9.99 µM; AID 651640; DENV2-infected cells, cytopathic effect rescue, plate reader; in the data active = CPE inhibition above about 20%, passing the limit was not always enough; inconclusive = no clear call, values can overlap the other calls; tested in BHK-21 cells
ERAP1 HTS inh – ERAP1 (human) enzyme inhibition | Q9NZ08 | recombinant ERAP1, Leu-AMC fluorescence, 60 min | inhibition, % at 10.7 µM | 340,000 tested, 0.15% active;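 active = mean replicate inhibition of at least 30%, or all replicates individually reaching that 30% level; inactive = mean below 30% and not every replicate reaching it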
PGC1a acetyl inh – PGC1a acetylation modulation, inhibitor mode. U2OS PGC1a acetylation, AlphaScreen anti-acetyl-lysine; with virally co-expressed GCN5 acetyltransferase. inhibition, % at 15.6 µM. 350,000 tested, 0.17% active. AID 651687;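 active = every replicate shows inhibition of at least 40%; inconclusive = mean inhibition at least 40% but some replicate below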
INS-1E GSIS act – GLuc luminescence reporter in INS-1E cells, primary screen for activators of glucose-dependent secretion of insulin. INS-1E GLuc reporter insulin secretion, 2-3 h. 370,000 tested, 0.61% active. activation, % at 16.6 µM;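 active = lowest replicate activation of at least 40%, so every replicate reaches that level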
AID977621 – growth inhibition of wild-type GFP E. coli, dose response, H69 mutant RFP, cherry-pick; shares compounds with rRNA inh HTS; activity change, negative = inhibition at 50 µM; E. coli wild-type GFP strain growth, fluorescence, 24 h; 1,900 tested, under 10 active;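 active = Wild-type ribosome reporter drop at least double the humanized mutant ribosome reporter drop, growth loss under a set limit; inconclusive = no clear call, values can overlap the other calls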;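 note: wild-type GFP and H69 mutant RFP strains grown together 50/50 in each well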
AID977628 – E. coli growth inhibition, wild-type GFP versus h24 humanized RFP strain, dose response, h24 mutant RFP vs wild-type GFP, cherry-pick | activity change, negative = inhibition at 50 µM | AID 977628 | 1,900 tested, under 10 active | E. coli WT GFP strain growth, fluorescence, 24 h | shares compounds with rRNA inh HTS;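 active = compound lowering the normal-ribosome reporter at least twice as much as the humanized-ribosome reporter, growth loss under a set limit; inconclusive = no clear call, values can overlap the other calls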;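 note: wild-type GFP and h24 humanized RFP strains co-cultured 1 to 1 per well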
Of the large screens only hits and unclear results are named; the others gave an inactive call (follow-up assays come after a bar, where shown). Sampled rows, rich in hits. Any-hit rate of the full collection: about 3.2%.

COCc1ccc(C(=O)N2CCCC(C(=O)c3ccc(Cl)cc3C)C2)o1 (stereo unspecified)	rRNA inh HTS -25.9 | AID977621 inactive | AID977628 inactive
CCCNC(=O)N(C)C[C@H]1Oc2ncc(-c3ccc(F)cc3)cc2C(=O)N([C@@H](C)CO)C[C@@H]1C	none (no result: CaV13 FRET inh)
CCCCCc1nnc(NC(=O)C2COc3ccccc3O2)s1 (stereo unspecified)	rRNA inh HTS -20 (no result: CaV13 FRET inh, DENV2 CPE rescue) | AID977621 inactive | AID977628 inactive
CCc1cc2ccc(OC)cc2nc1SCC(=O)N1CCN(C(=O)c2ccco2)CC1	rRNA inh HTS -25.5 | AID977621 inactive
C[C@@H]1CN([C@H](C)CO)C(=O)c2cc(NC(=O)Nc3cccc4ccccc34)ccc2O[C@@H]1CN(C)CC1CCCCC1	DENV2 CPE rescue inconclusive (no result: CaV13 FRET inh)
CCC(=O)N(C)C[C@@H]1Oc2cc(-c3ccccc3)ccc2S(=O)(=O)N([C@H](C)CO)C[C@H]1C	none (no result: CaV13 FRET inh)
Cc1ccc2oc(=O)n(CCCOc3ccccc3C)c2c1	rRNA inh HTS -19 (no result: PGC1a acetyl inh) | AID977621 inactive | AID977628 inconclusive
Cc1ccc(C(=O)NCc2ccccc2)c(F)c1F	rRNA inh HTS -18 (no result: PGC1a acetyl inh) | AID977621 inactive | AID977628 inactive
COc1cc(CN2CCCC(CO)(Cc3ccccc3F)C2)ccc1O (stereo unspecified)	none (no result: PGC1a acetyl inh)
Cc1cccc(-c2ccc([C@H]3[C@@H](CO)N4CCCCN(S(=O)(=O)c5ccccc5C)C[C@@H]34)cc2)c1	none (no result: CaV13 FRET inh) | AID977621 inactive | AID977628 inactive
CC(C)NC(=O)N(C)C[C@@H]1Oc2ncc(-c3cncnc3)cc2C(=O)N([C@H](C)CO)C[C@@H]1C	none (no result: CaV13 FRET inh)
COc1cccc(NC(=O)N(C)C[C@@H]2OCc3cn(nn3)CCCC(=O)N([C@@H](C)CO)C[C@@H]2C)c1	none (no result: CaV13 FRET inh, DENV2 CPE rescue, ERAP1 HTS inh)
C[C@H](CO)N1C[C@H](C)[C@@H](CN(C)C(=O)CN(C)C)Oc2ncc(C#Cc3cccnc3)cc2C1=O	none (no result: CaV13 FRET inh)
CCc1noc(C)c1C(=O)N1CCN(c2ccc([N+](=O)[O-])cc2)CC1	none (no result: INS-1E GSIS act)
CCc1cccc(NC(=O)CN(C)S(=O)(=O)c2cccc3cccnc23)c1	rRNA inh HTS -19.6 | AID977621 inactive | AID977628 inactive
O=C(COC(=O)c1ccccc1O)NCCC1=CCCCC1	rRNA inh HTS -21.8 | AID977621 inactive | AID977628 inconclusive
COc1ccc(NC(=O)CSc2n[nH]c(-c3ccncc3)n2)c([N+](=O)[O-])c1	rRNA inh HTS -18 (no result: CaV13 FRET inh) | AID977621 inconclusive | AID977628 inactive
O=C(Nc1ccc(F)c(Cl)c1)C1CC2CCC1C2 (stereo unspecified)	rRNA inh HTS -28.1 (no result: PGC1a acetyl inh) | AID977621 inactive | AID977628 inactive
CC(=O)c1ccc(OCC(=O)Nc2ccc3c(c2)CCC3)cc1	rRNA inh HTS -26 (no result: DENV2 CPE rescue) | AID977621 inactive | AID977628 inactive
COc1cc(OC)c(NS(=O)(=O)c2cccc(C(=O)OCC(=O)NCC3CCCO3)c2)cc1Cl (stereo unspecified)	rRNA inh HTS -23 | AID977621 inactive | AID977628 inactive
CC1CN(S(=O)(=O)c2cccc(C(=O)Nc3cc(Cl)ccc3N3CCOCC3)c2)CC(C)O1 (stereo unspecified)	none
COC(=O)c1cn(C(=O)c2ccc(OC)cc2)c2ccccc12	rRNA inh HTS -26 | AID977621 inactive | AID977628 inactive
Cc1cccc(OCCNc2ncccc2[N+](=O)[O-])c1	rRNA inh HTS -17.2 | AID977621 inconclusive
CC1CCCC(NC(=O)COC(=O)Cc2c[nH]c3ccccc23)C1C (stereo unspecified)	rRNA inh HTS -29 | AID977621 inactive | AID977628 inactive
C[C@H](CO)N1C[C@H](C)[C@@H](CN(C)C(=O)Nc2ccc(C(F)(F)F)cc2)OCc2cnnn2CCCC1=O	none (no result: CaV13 FRET inh)
C[C@@H]1CN([C@@H](C)CO)C(=O)c2cc(NC(=O)c3ccncc3)ccc2O[C@@H]1CN(C)Cc1ccc(Cl)c(Cl)c1	none (no result: CaV13 FRET inh)

Screens from PubChem BioAssay.
